Out of some 30,000 compounds screened, about 110 (0.37%) were called active. The list comes from a sample in which actives are over-represented; it also holds similar structures and randomly drawn compounds. Values without a mark were called inactive.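 How the source made its calls: active means delta delta Cp rounded down to an integer at or above 3, about 3 SD of DMSO wells; inactive means the rest.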
Assay: inhibitors of YB-1 gene expression, primary screen, cell-based, fluorescence (AID 434959);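 further: higher means less YB-1 transcript or more CDIP transcript relative to DMSO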
Settings: U2OS, qRT-PCR YB-1 vs CDIP delta delta Cp, 16 h; hits give high values; zero = DMSO, each unit about twofold
Work on `Cc1noc(C)c1NC(=O)Nc1ccc2c(c1)C(=O)N([C@H](C)CO)C[C@H](C)[C@H](CN(C)Cc1ccncc1)OCCCC[C@@H](C)O2` yielded a delta Cp (YB-1 minus CDIP) of -0.384.
For `C=CC(C)(O)CCC1(C)C2=C(C(OC(C)=O)C(OC(C)=O)C1C)C(C)(C)CCC2` (stereo not drawn), the delta Cp (YB-1 minus CDIP) was -0.399.
For `COc1ccc(S(=O)(=O)Nc2ccc3c(c2)CC(=O)N([C@H](C)CO)C[C@H](C)[C@H](CN(C)C(=O)Nc2ccccc2)O3)cc1`, the delta Cp (YB-1 minus CDIP) was 0.185.
Work on `COC(=O)[C@@]1(CCS(=O)(=O)c2ccccc2)N=C(c2ccc(OCCCO)cc2)O[C@H]1c1ccccc1N=[N+]=[N-]` yielded a delta Cp (YB-1 minus CDIP) of -0.253.
Work on `Cc1noc(C)c1S(=O)(=O)N(C)C[C@H]1OCCCC[C@@H](C)Oc2ccc(NC(=O)C3CCCCC3)cc2C(=O)N([C@H](C)CO)C[C@@H]1C` yielded a delta Cp (YB-1 minus CDIP) of 0.386.
With `COC(=O)C1=C(C)NC2=C(C(=O)CC(C)(C)C2)C1c1ccncc1` (stereo not drawn) the delta Cp (YB-1 minus CDIP) was -0.233.
For `COc1ccc(S(=O)(=O)N(C)C[C@@H]2Oc3ccc(NC(=O)CCC(F)(F)F)cc3C(=O)N([C@@H](C)CO)C[C@@H]2C)cc1`, the delta Cp (YB-1 minus CDIP) was -0.166.
With `C[C@H](CO)N1C[C@H](C)[C@H](CN(C)CC2CC2)Oc2ccc(NS(=O)(=O)c3ccccc3)cc2CC1=O` the delta Cp (YB-1 minus CDIP) was -0.128.
`C[C@H](CO)N1C[C@H](C)[C@H](CN(C)C(=O)Nc2ccc(C(F)(F)F)cc2)Oc2ccc(N(C)C)cc2CC1=O` gave a delta Cp (YB-1 minus CDIP) of 0.00881.
`Oc1ccc2c(c1)OCC1c3cc4c(cc3OC21)OCO4` (stereo not drawn) showed a delta Cp (YB-1 minus CDIP) of 0.271.
For `CC(C)NC(=O)N(C)C[C@H]1Oc2ccc(NC(=O)CCCCCC(=O)Nc3ccccc3N)cc2CC(=O)N([C@@H](C)CO)C[C@H]1C`, the delta Cp (YB-1 minus CDIP) was 0.0201.
`COC(=O)C1=C(N)Oc2cc(C)oc(=O)c2C1c1cccnc1` (stereo not drawn) gave a delta Cp (YB-1 minus CDIP) of -0.311.
Work on `C[C@@H]1CN([C@H](C)CO)C(=O)CCCn2cc(nn2)CO[C@@H]1CN(C)Cc1ccccc1C(=O)O` yielded a delta Cp (YB-1 minus CDIP) of -0.246.
Compound `C[C@H](CO)N1C[C@H](C)[C@H](CN(C)CC2CCCCC2)Oc2ccc(NC(=O)CCN3CCOCC3)cc2CC1=O` has a delta Cp (YB-1 minus CDIP) of 0.315.
In the case of `COc1cc(/C=N\NC(=O)CCCCCCC(=O)NO)c(Br)cc1O`, the delta Cp (YB-1 minus CDIP) is reported as -0.218.
In the case of `CCc1c(C)n([O-])c2c([n+]1=O)CCCCC2`, the delta Cp (YB-1 minus CDIP) is reported as 6.44 (active).
Compound `C[C@]12C=CC(=O)C=C1CC[C@@H]1[C@@H]2C(=O)C[C@@]2(C)[C@H]1CC[C@]2(O)C(=O)CO` has a delta Cp (YB-1 minus CDIP) of 1.09.
Compound `Cc1ccc(C(=O)c2coc3ccc(O)c(CN(C)C)c23)cc1` has a delta Cp (YB-1 minus CDIP) of 0.308.
Work on `O=C(N/N=C/[C@H](O)[C@@H](O)[C@H](O)[C@H](O)CO)c1ccccc1O` yielded a delta Cp (YB-1 minus CDIP) of 0.111.
`C[C@@H]1CN([C@H](C)CO)C(=O)c2cc(NC(=O)Cc3ccccc3)ccc2O[C@@H]1CN(C)CC1CCCCC1` gave a delta Cp (YB-1 minus CDIP) of -0.0442.
Compound `C[C@@H]1CN([C@@H](C)CO)C(=O)CCCn2nncc2CO[C@H]1CN(C)C(=O)Nc1ccc(C(F)(F)F)cc1` has a delta Cp (YB-1 minus CDIP) of -0.177.
Compound `CC(=O)N1[C@@H](c2ccc(C)cc2)SC(C)(C)[C@@H]1C(=O)O` has a delta Cp (YB-1 minus CDIP) of -0.179.
Compound `COc1ccc(CN(C)C[C@H]2Oc3c(NS(=O)(=O)c4ccccc4)cccc3C(=O)N([C@H](C)CO)C[C@@H]2C)cc1` has a delta Cp (YB-1 minus CDIP) of 0.263.
`C[C@@H]1CN([C@@H](C)CO)C(=O)Cc2cc(NC(=O)C3CCCCC3)ccc2O[C@@H]1CN(C)CC1CCCCC1` gave a delta Cp (YB-1 minus CDIP) of 0.332.
With `CCC/C=C/C(=O)OC1C(O)C23C(O)OC4(CCC5C6(C)CCC(OC7OC(C(=O)O)C(O)C(OC8OC(CO)C(O)C(O)C8OC8OC(C)C(O)C(O)C8OC8OCC(O)C(O)C8O)C7OC7OC(CO)C(O)C(O)C7O)C(C)(C)C6CCC5(C)C4(C)CC2OC(C)=O)C3CC1(C)C` (stereo not drawn) the delta Cp (YB-1 minus CDIP) was 3.51 (active).
Compound `COc1cc(/C(C)=C/C(C)=C\C(=O)O)oc(=O)c1C` has a delta Cp (YB-1 minus CDIP) of -0.492.
Work on `C[C@H](CO)N1C[C@H](C)[C@H](CN(C)S(C)(=O)=O)Oc2ncc(C#CCN(C)C)cc2C1=O` yielded a delta Cp (YB-1 minus CDIP) of 0.217.
With `C[C@H](CO)N1C[C@H](C)[C@H](CN(C)S(=O)(=O)c2ccccc2C#N)OCc2cn(nn2)CCCC1=O` the delta Cp (YB-1 minus CDIP) was -0.329.
`C/C=C(/C)C(=O)O[C@H]1CC(C)(C)C[C@H]2C3=CCC4[C@@]5(C)CC[C@H](O[C@@H]6O[C@H](C(=O)O)[C@@H](O[C@@H]7O[C@H](CO)[C@H](O)[C@H](O)[C@H]7O[C@@H]7O[C@H](CO)[C@@H](O)[C@H](O)[C@H]7O)[C@H](O)[C@H]6O[C@@H]6O[C@@H](C)[C@H](O)[C@@H](O)[C@H]6O)C(C)(C)C5CC[C@@]4(C)[C@]3(C)[C@@H](OC(C)=O)[C@@H](O)[C@@]12COC(C)=O` (stereo partly drawn) showed a delta Cp (YB-1 minus CDIP) of -0.219.
`CC1(C)C2CC[C@]3(C)C(C(=O)C=C4[C@@H]5C[C@@](C)(C(=O)O)CC[C@]5(C)CC[C@]43C)[C@@]2(C)CC[C@@H]1O` (stereo partly drawn) showed a delta Cp (YB-1 minus CDIP) of 0.127.
Compound `C[C@@H]1CN([C@H](C)CO)C(=O)c2cccc(NC(=O)C3CCCCC3)c2O[C@@H]1CN(C)C(=O)NC1CCCCC1` has a delta Cp (YB-1 minus CDIP) of 0.413.
For `C[C@@H]1CN([C@@H](C)CO)C(=O)Cc2cc(NC(=O)Cc3ccccc3)ccc2O[C@@H]1CN(C)Cc1ccc(Oc2ccccc2)cc1`, the delta Cp (YB-1 minus CDIP) was -0.162.
`Cc1noc(C)c1NC(=O)N(C)C[C@H]1Oc2c(NS(=O)(=O)c3cccs3)cccc2C(=O)N([C@@H](C)CO)C[C@@H]1C` showed a delta Cp (YB-1 minus CDIP) of -0.0216.
Work on `CNC[C@H]1Oc2ccc(NS(=O)(=O)c3ccc(F)cc3)cc2C(=O)N([C@@H](C)CO)C[C@@H]1C` yielded a delta Cp (YB-1 minus CDIP) of -0.0588.
Compound `Oc1cc2c(cc1O)CN(C(=S)NCCc1ccc(Cl)cc1)CCC2` has a delta Cp (YB-1 minus CDIP) of 0.367.
With `O=C(O)CCCCCCC(=O)N/N=C/c1cccs1` the delta Cp (YB-1 minus CDIP) was -0.0775.
For `CC1(C)CC[C@]2(C(=O)O)CC[C@]3(C)C(=CCC4[C@@]5(C)CC[C@H](OC6O[C@H](CO)[C@@H](O)[C@H](O[C@@H]7O[C@H](CO)[C@@H](O)[C@H](O)[C@H]7O)[C@H]6O)C(C)(C)C5CC[C@]43C)[C@@H]2C1` (stereo partly drawn), the delta Cp (YB-1 minus CDIP) was -0.209.
With `C[C@@H]1CN([C@@H](C)CO)C(=O)CCCn2cc(nn2)CO[C@H]1CN(C)Cc1cccc2c1OCCCO2` the delta Cp (YB-1 minus CDIP) was -0.151.
Compound `C[C@H](CO)N1C[C@H](C)[C@@H](CN(C)Cc2ccc(C(F)(F)F)cc2)Oc2ccc(NC(=O)CCC(F)(F)F)cc2C1=O` has a delta Cp (YB-1 minus CDIP) of -0.124.
For `Cc1noc(C)c1S(=O)(=O)Nc1ccc2c(c1)CC(=O)N([C@H](C)CO)C[C@@H](C)[C@@H](CN(C)Cc1ccncc1)O2`, the delta Cp (YB-1 minus CDIP) was -0.237.
With `Cc1ncc(CO)c(/C=N/NC(=O)c2ccc(C(=O)NO)cc2)c1O` the delta Cp (YB-1 minus CDIP) was 0.181.
For `C[C@H](CO)N1C[C@H](C)[C@H](CN(C)S(=O)(=O)c2ccc(C#N)cc2)Oc2ncc(-c3cccc(F)c3)cc2C1=O`, the delta Cp (YB-1 minus CDIP) was 0.397.
With `C[C@H](CO)N1C[C@H](C)[C@@H](CN(C)Cc2ccc(Cl)c(Cl)c2)Oc2c(NC(=O)C3CCCCC3)cccc2C1=O` the delta Cp (YB-1 minus CDIP) was -0.923.
For `C/C=C(/C)C(=O)O[C@H]1CC(C)(C)C[C@H]2C3=CCC4[C@@]5(C)CC[C@H](O[C@@H]6O[C@H](C(=O)O)[C@@H](O[C@@H]7O[C@H](CO)[C@H](O)[C@H](O)[C@H]7O[C@@H]7O[C@H](CO)[C@@H](O)[C@H](O)[C@H]7O)[C@H](O)[C@H]6O[C@@H]6O[C@@H](C)[C@H](O)[C@@H](O)[C@H]6O)C(C)(C)C5CC[C@@]4(C)[C@]3(C)[C@@H](O)[C@@H](O)[C@@]12CO` (stereo partly drawn), the delta Cp (YB-1 minus CDIP) was 10.3 (active).
`C[C@H](CO)N1C[C@H](C)[C@H](CN(C)Cc2ccc(-c3ccccc3)cc2)Oc2ccc(NC(=O)Nc3ccc(F)cc3)cc2CC1=O` gave a delta Cp (YB-1 minus CDIP) of -0.469.
For `C/C(=C\CC[C@H](CO)[C@@H]1CC[C@]2(C)C3=C(CC[C@@]12C)[C@@]1(C)CCC(=O)C(C)(C)C1CC3)C(=O)O` (stereo partly drawn), the delta Cp (YB-1 minus CDIP) was -0.0322.
With `C[C@@H]1CN([C@H](C)CO)C(=O)c2cc(N(C)C)ccc2O[C@@H]1CN(C)S(C)(=O)=O` the delta Cp (YB-1 minus CDIP) was -0.194.
Work on `CCOC(=O)c1cc(=O)c2ccc(OCc3ccccc3)cc2o1` yielded a delta Cp (YB-1 minus CDIP) of 0.522.
Work on `CC(C)S(=O)(=O)NCC1CCN(Cc2cccc(OCCO)c2)CC1` yielded a delta Cp (YB-1 minus CDIP) of 0.112.
`COc1ccc(NC(=O)N(C)C[C@H]2Oc3ccc(NC(=O)Nc4ccc5c(c4)OCO5)cc3C(=O)N([C@H](C)CO)C[C@H]2C)cc1` showed a delta Cp (YB-1 minus CDIP) of 0.191.
In the case of `Cc1noc(C)c1S(=O)(=O)Nc1ccc2c(c1)C(=O)N([C@@H](C)CO)C[C@@H](C)[C@H](CN(C)C(=O)Nc1cccc3ccccc13)O2`, the delta Cp (YB-1 minus CDIP) is reported as 0.0124.
Work on `C[C@H](CO)N1C[C@H](C)[C@H](CN(C)S(=O)(=O)c2ccccc2)Oc2c(NC(=O)CCCCCC(=O)Nc3ccccc3N)cccc2C1=O` yielded a delta Cp (YB-1 minus CDIP) of 0.187.
Work on `C[C@@H]1CN([C@H](C)CO)C(=O)c2cccc(NC(=O)CCCCCC(=O)Nc3ccccc3N)c2O[C@@H]1CN(C)C(=O)Nc1ccccc1` yielded a delta Cp (YB-1 minus CDIP) of 0.438.

— PubChem BioAssay AID434959 (Broad Institute, 2010)
